Most compounds without a hit are left out; they make up all but 21% or so of the library.
Shiga toxin inh: A qHTS for Small Molecule Inhibitors of Shiga Toxin. Vero cells, Shiga toxin protein synthesis inhibition reporter. inhibition, % at 38.7 µM. hit rate 9.2% among 290,000. AID 2315, 2010; in the data active = inhibition mostly above about 28%, no sharp cut-off; inactive = mostly below about 43%
Pf growth 48h: Primary qHTS for delayed death inhibitors of the malarial parasite plastid, 48 hour incubation; P. falciparum luciferase growth in erythrocytes, 48 h; AID 504832, 2011; Potency, µM (series often up to 28.7 µM), usual class: inhibitors; hit rate 5.9% among 310,000
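Firefly luciferase activity from engineered P. falciparum reports growth; inhibitors lower the luminescent signal. Cultures contained 2% hematocrit erythrocytes at 0.1% final parasitemia.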
Cycloheximide cs: Cycloheximide Counterscreen for Small Molecule Inhibitors of Shiga Toxin; max response, %; hit rate 12% among 300,000; cell reporter, cycloheximide protein synthesis inhibition counterscreen; in the data active = max response mostly above about 13%, no sharp cut-off; inactive = mostly below about 14%; note: read at 38.3 µM for the half of the compounds with a filed dose
Sm TGR block: qHTS Assay for the Inhibitors of Schistosoma Mansoni Peroxiredoxins; Schistosoma mansoni thioredoxin glutathione reductase (TGR), Q962Y6; purified TGR, DTNB reduction, TNB absorbance 405 nm; Potency, µM (doses to about 114 µM), usual class: inhibitors; hit rate 3% among 360,000; AID 485364, 2010; note: nearly all actives have a fitted effect of over 60% in size
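TGR 20 nM + NADPH 100 uM (dispensed conc.), cpd preinc 15 min RT; start with NADPH (500 uM addition) then DTNB (15 mM addition). Kinetic TNB absorbance, 405 nm filter. Four-parameter Hill fit across titration.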
NS1 inh: qHTS Assay for Inhibitors of Influenza NS1 Protein Function. AID 2326, 2010. hit rate 0.4% among 270,000. Potency, µM (doses to about 46.1 µM); calls by dose curve; note: actives are rising curves; nearly all actives have a fitted effect of over 50% in size
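S. cerevisiae expressing influenza A NS1, grown in glucose, washed, then diluted 1:100 into pH 6.0 -URA galactose medium with 23 nl compound. Growth recovery read as OD600; NS1-free strain serves as control.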
Pf growth 96h: Primary qHTS for delayed death inhibitors of the malarial parasite plastid, 96 hour incubation; Potency, µM (top dose mostly 28.7 µM), usual class: inhibitors; hit rate 6.9% among 320,000; AID 504834, 2011; P. falciparum luciferase reporter growth, 96 h
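Two-generation exposure (96 h) targets delayed-death phenotype. Reporter parasites carrying integrated firefly luciferase, in red cells at 2% hematocrit and 0.05% parasitemia final, kept at 37 C, 5% CO2; luminescence loss indicates inhibition.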
Of the large screens only hits and unclear results are named; the others gave an inactive call. Unless noted, calls come from the whole dose curve; as a rule, active = well fitted curve in the direction sought with a large enough effect; inconclusive = small, poorly fitted or top-dose-only effect, or another doubt; inactive = no such curve, though single readings can be large; an effect the other way counts as inactive or inconclusive.

Cc1ccc(NS(=O)(=O)c2ccc(OCC(=O)N3CCOCC3)cc2)cc1	none (no result: Pf growth 48h)
O=C(NC1CCCC1)C1c2ccccc2C(=O)N1CCCN1CCOCC1 (stereo not given)	none
Cc1[nH]nc2c1C(c1ccccc1F)CC(=O)N2 (stereo not given)	Cycloheximide cs 13, NS1 inh inconclusive
CC(NC(=O)c1ccc(Cl)cc1)c1nnc(SCC(=O)NC2=NCCS2)n1C (stereo not given)	Pf growth 96h inconclusive
CCOC(=O)c1[nH]c2c(c1C)C(=O)CC(c1ccco1)C2 (stereo not given)	Pf growth 48h 13.1µM, Sm TGR block 39.8µM
Cc1ccc2c(=O)cc(C(=O)Nc3ccc(S(=O)(=O)N(C)Cc4ccccc4)cc3)oc2c1	none (no result: Shiga toxin inh, Pf growth 48h, Cycloheximide cs, NS1 inh, Pf growth 96h)
CCn1ncc(Br)c1C(=O)Nc1ccc(-c2ccno2)cc1	Cycloheximide cs 9.8, Pf growth 96h inconclusive
CC(C)c1nc2cc(C(=O)N(C)C3CCOCC3)ccc2o1	Shiga toxin inh 42, Cycloheximide cs 37
O=C(CN1CCN(c2ccccn2)CC1)Nc1ccc2ccccc2c1	Shiga toxin inh 59.7, Cycloheximide cs 44.6
CC1Cc2cc(/C(O)=C3/C(=O)C(=O)N(CCN4CCOCC4)C3c3cccc(O)c3)ccc2O1 (stereo not given)	Shiga toxin inh 91, Cycloheximide cs 62, Sm TGR block inconclusive, Pf growth 96h inconclusive
Cc1c(NC(=O)C(C)OC(=O)COc2ccccc2)c(=O)n(-c2ccccc2)n1C (stereo not given)	none (no result: NS1 inh)
Cc1cc(NC(=O)CCC(=O)N(CCC(C)C)C(C(=O)NCC2CCCO2)c2ccccc2C)no1 (stereo not given)	Pf growth 48h inconclusive
O=C(O)c1ccc(-n2[nH]c3c(c2=O)CCCC3)cc1	Sm TGR block 35µM
O=C(CN(C(=O)c1csnn1)c1ccccc1Cl)NCCc1ccccc1	none
COCCCNc1nc2c(-c3ccc(Cl)cc3)nnn2c2ccccc12	Pf growth 96h 11.7µM
O=c1c2sccc2n(Cc2cc(=O)n3ccccc3n2)c(=O)n1-c1cc(F)ccc1F	none (no result: Shiga toxin inh, Pf growth 48h, Cycloheximide cs, NS1 inh, Pf growth 96h)
CCOC(=O)c1cc2sccc2n1CC(=O)Nc1ccc2c(c1)OCCO2	Cycloheximide cs 18
CN(C)S(=O)(=O)c1ccc2c(c1)N(CC(=O)N1CCC(C(N)=O)CC1)CCS2	none (no result: Shiga toxin inh, Pf growth 48h, Cycloheximide cs, NS1 inh, Pf growth 96h)
CCC(C)NC(=O)c1ccc(NS(=O)(=O)c2ccc3[nH]c(=O)[nH]c3c2)cc1 (stereo not given)	Shiga toxin inh 13, Pf growth 96h inconclusive
CC(C)(C)c1ccc(C(=O)N2CCC(c3noc(-c4ccc(S(=O)(=O)N5CCCC5)cc4)n3)CC2)cc1	none (no result: Shiga toxin inh, Pf growth 48h, Cycloheximide cs, NS1 inh, Pf growth 96h)
O=C(Nc1ccc(N2CCOCC2)nc1)c1ccccc1Cl	Cycloheximide cs 29
CC(C)(C)NS(=O)(=O)c1ccc(CCC(=O)Nc2cc(Cl)ccc2Oc2ccccc2)cc1	Pf growth 48h 4.15µM (no result: Pf growth 96h)
O=C(Nc1ccccc1C(F)(F)F)Nc1cccc2ccccc12	none
COc1ccc2c(c1)-c1nc(NC(=O)c3cc(Cl)ccc3OC)sc1CC2	none (no result: Shiga toxin inh, Pf growth 48h, Cycloheximide cs, NS1 inh, Pf growth 96h)
Cc1oc2ccccc2c1CC(=O)NCCCN(C)C	Pf growth 48h 2.1µM
COCCC(=O)Nc1ccc2c(c1)CN(C(=O)CSC)CC2	none
O=C(CCNc1cccc(Cl)c1)c1cccs1	Shiga toxin inh 57, Cycloheximide cs 33, Sm TGR block 5.6µM
Cc1cc(=O)oc2ccc(OCC(=O)N(Cc3ccc(F)cc3)Cc3ccco3)cc12	Shiga toxin inh 76, Pf growth 48h 10µM, Cycloheximide cs 47, Sm TGR block 18µM, Pf growth 96h inconclusive
CCc1ccc(OCCNC(=O)c2cc(SC)ccc2Cl)cc1	none
Cn1ccnc1SCC(=O)Nc1ccc2c(c1)OC(F)(F)O2	Cycloheximide cs 14.8 (no result: NS1 inh)
Cc1ccc2c(c1)nnn2C1CCN(S(=O)(=O)c2cccc(S(=O)(=O)N(C)C)c2)CC1	Pf growth 48h 10µM, Pf growth 96h inconclusive
CCc1cc(=O)oc2cc(OCC(=O)N3CCc4ccccc43)ccc12	none
COc1ccc(NCc2ccc([N+](=O)[O-])s2)c(OC)c1	Shiga toxin inh 34, Cycloheximide cs 25, Sm TGR block inconclusive, Pf growth 96h inconclusive
Cc1c(-c2nc(N)nc(Nc3ccccc3)n2)oc2ccccc12	Shiga toxin inh 77.5, Cycloheximide cs 39.1, Pf growth 96h inconclusive
CN1Cc2sc(NC(=S)NC(=O)c3ccccc3)c(C#N)c2CC1(C)C	Cycloheximide cs 47, Sm TGR block 32µM
Cc1cc(=O)oc2cc3c(cc12)CCCN3	Cycloheximide cs 19

Assay outcomes deposited in PubChem by National Center for Advancing Translational Sciences (NCATS).
